Laboratory results reported in PubChem BioAssay AID686979 (National Center for Advancing Translational Sciences (NCATS), 2013).
About 50,000 (12%) of roughly 420,000 compounds were called active. Another 26% or so got no clear call; they are omitted. The entries come from a sample that favours actives as a whole. A call without a number means that no potency is given here. Values without a mark were called inactive. Calls follow the shape of the dose curve; as a rule, active = well fitted inhibition curve with a large enough effect; inconclusive = small, poorly fitted or top-dose-only effect; inactive = flat fitted curve, though single readings scatter.

Test: qHTS for Inhibitors of human tyrosyl-DNA phosphodiesterase 1 (TDP1): qHTS in cells in presence of CPT; also: nearly all actives have a fitted effect of over 55% in size
Conditions: chicken DT40 Tdp1-/-;hTDP1 cells + 20 nM CPT, ATP luminescence, 48 h; series mostly up to 46.2 µM
Outline: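 Chicken DT40 Tdp1-/- cells complemented with human TDP1, 400 cells/well, exposed to compounds plus 20 nM camptothecin for at least 48 h at 37 C; viability read as ATP content by CellTiter-Glo luminescence.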
Potency is read from the fitted curve at half-maximal effect.

Row | SMILES | Potency | activity change, negative = growth inhibition
1 | COc1ccc(OC)c(CN2CCN(C(=O)CNC(=O)c3cc(C)cc(C)c3)CC2)c1 | inactive | 
2 | COc1ccc(-c2noc(CNC(=O)C(C)Oc3ccccc3)n2)cc1 (stereo unspecified) | inactive | 
3 | O=S(=O)(c1cccc(-c2cn3ccccc3n2)c1)N1CCCC1 | inactive | 
4 | O=C(Nc1ccccc1C(F)(F)F)c1nc(S(=O)(=O)Cc2ccccc2F)ncc1Cl | 0.562 µM (active) | 
5 | COc1cc2c(cc1OC)C(=O)NCC(C)(C)O2 | inactive | 
6 | O=P(O)(O)OC[C@H](O)CO | inactive | 
7 | CCOc1ccc(S(=O)(=O)c2cn(Cc3ccccc3)c3ccc(OCC)cc3c2=O)cc1 | 13 µM (active) | 
8 | CCOC(=O)NC(=O)CSc1nnc(SCCC(=O)O)s1 | inactive | 
9 | O=C1OCCC1=COCCCCOC=C1CCOC1=O | inactive | 
10 | CC1(C(=O)NS(=O)(=O)Cc2cccc(Cl)c2)CCN1C(=O)Cc1ccc(Cl)cc1Cl (stereo unspecified) | inactive | 
11 | COC(=O)c1cccc(NC(=O)c2cccc(N3C(=O)CCC3=O)c2)c1 | inactive | 
12 | COc1ccc(/C=C2/C(=O)N(c3ccccc3)N=C2C)c(OC)c1 | inactive | 
13 | O=C(Cn1cnc2ccccc2c1=O)NNC(=O)c1ccccc1F | inactive | 
14 | O=C(Nc1nc(-c2ccc(-c3ccccc3)cc2)cs1)c1cnccn1 | inactive | 
15 | Cc1nn(-c2ccc(F)cc2)c(Cl)c1/C=C(/CCC(=O)O)c1nc2ccccc2s1 | inactive | 
16 | CCOc1ccccc1NC(=O)NC1CCCCCCC1 | inactive | 
17 | COCCNC(=O)c1snc2ccc(Cl)cc12 | inactive | 
18 | COc1ccc(C2NC(=O)C(=O)/C2=C(\O)c2ccc(Cl)cc2)cc1OC (stereo unspecified) | inactive | 
19 | Cc1ccc(C)c(OCCC(=O)OCC(=O)c2ccc3c(c2)NC(=O)CO3)c1 | inactive | 
20 | N[C@H]1CN(c2c(F)cc3c(=O)c(C(=O)O)cn(C4C[C@H]4F)c3c2Cl)CC12CC2 (stereo partly specified) | inactive | 
21 | O=C1CCCc2c1nc(-c1cccc(Cl)c1)n2O | inactive | 
22 | CC(C)N(c1ccccc1)c1ncnc(NCCC(=O)O)c1[N+](=O)[O-] | inactive | 

Row | SMILES | Potency | activity change, negative = growth inhibition
23 | COc1ccccc1CN1CC2(CCN(S(=O)(=O)c3ccccc3)CC2)C1 | inactive | 
24 | Cc1cccnc1C(NC(=O)C1CCN(Cc2ccc(Cl)c(Cl)c2)CC1)c1ccc(Cl)cc1 (stereo unspecified) | 3.26 µM (active) | 
25 | COc1ccc(C(=O)N2CCCN(C)CC2)c(OC)c1 | inactive | 
26 | Cc1ccc(NC(=O)c2ccc(CSc3ncnc4nc[nH]c34)cc2)c(C)c1 | 23.1 µM (active) | 
27 | O=C(CN(c1cc(C(F)(F)F)ccc1Cl)S(=O)(=O)c1ccccc1)NCc1cccnc1 | 20.6 µM (active) | 
28 | Cc1cccc(C(=O)Nc2ccc(-c3nc4ccccc4s3)c(C)c2)c1 | inactive | 
29 | Cc1occc(=O)c1OCc1c(Cl)cccc1Cl | inactive | 
30 | CCCNC(=O)C1(C)CCN1C(=O)C1(c2ccccc2)CC1 (stereo unspecified) | inactive | 
31 | Cc1cc(C)cc(NC(=O)CSc2ccccc2)c1 | inactive | 
32 | Cc1cc(C)nc(SCc2nnc(SCC(=O)Nc3ncc(C)s3)n2Cc2ccco2)n1 | inactive | 
33 | O=C1NN(c2ccccc2)C(=O)/C1=C/c1ccc(-c2cccc(C(=O)O)c2)o1 | inactive | 
34 | CC(C)C1=CC2=CC[C@H]3[C@](C)(C(=O)O)CCC[C@]3(C)C2CC1 (stereo partly specified) |  | 26.1% [at 9.04 µM]
35 | O=C(O)CCc1cccnc1 | inactive | 
36 | Cc1cc(C)c(C#N)c(Nc2cccc(Br)c2)n1 | inactive | 
37 | Cn1c(=O)c2c(ncn2CCc2ccccc2)n(C)c1=O | inactive | 
38 | CCOCCCn1c(SCC(=O)Nc2cc(OC)ccc2OC)nc2ccccc2c1=O | 13 µM (active) | 
39 | COCC(=O)Nc1c(I)c(C(=O)NCC(O)CO)c(I)c(C(=O)N(C)CC(O)CO)c1I (stereo unspecified) | inactive | 
40 | COc1ccccc1C1=Nc2cccc3cccc(c23)N1 | 5.17 µM (active) | 
41 | O=C(c1ccncc1)N1CCN(S(=O)(=O)c2cccc([N+](=O)[O-])c2)CC1 | inactive | 
42 | CCC(C(=O)Nc1ccc2c(c1)OCCO2)c1ccccc1 (stereo unspecified) | inactive | 
43 | CCCCOc1ccc(C(=O)NO)cc1 | 10 µM (active) | 
44 | COCCn1c(=O)[nH]c(=O)c2cc(C(=O)c3cc(OC)ccc3O)cnc21 | inactive | 

Row | SMILES | Potency | activity change, negative = growth inhibition
45 | Nc1ccn(CC(=O)N2CCN(c3ccccn3)CC2)c(=O)n1 | inactive | 
46 | Cc1ccc(COc2ccc(/C=N/NC(=O)CN3CCCCC3)cc2)cc1 | inactive | 
47 | CCCS(=O)(=O)N1CCN(C(=O)c2cccs2)CC1 | inactive | 
48 | Cc1cc(C)c2cc(CN(Cc3nnnn3Cc3ccc(F)cc3)C3CCCC3)c(=O)[nH]c2c1 | 14.6 µM (active) | 
49 | Cc1ccc(S(=O)(=O)n2cnc3ccccc32)c(C)c1 | inactive | 
50 | CCc1ccc(C(=O)C(C)OC(=O)CN2C(=O)NC3(CCCC3)C2=O)cc1 (stereo unspecified) | inactive | 
51 | N#CC(Cc1cc2ccccc2n1S(=O)(=O)c1ccccc1)OCc1ccccc1 (stereo unspecified) | inactive | 
52 | CCCN(CCC)C(=O)C1CCCN(c2ncnc3c2nc2n3CCCCC2)C1 (stereo unspecified) | 14.6 µM (active) | 
53 | CCN(CC)CCCN1C(=O)C(=O)/C(=C(/O)c2c(C)nc3ccccn23)C1c1ccc(C)o1 (stereo unspecified) | inactive | 
54 | Cc1ccccc1NC(=O)c1cc2c([nH]c1=O)CC(C)(C)CC2=O | inactive | 
55 | CC(C)CC(=O)N1CCN(Cc2cccc(Cl)c2)CC1 | inactive | 
56 | CC(=O)c1ccc(Cc2ncc(C(F)(F)F)cc2Cl)s1 | inactive | 
57 | COc1ccccc1-c1cc2nc(C)c(CCC(=O)NC3CCCCC3)c(C)n2n1 | inactive | 
58 | CCOC(=O)[C@H]1[C@H]2COc3ccc(Br)cc3[C@@H]2N2C(=O)CN(C)C(=O)[C@@]12C | inactive | 
59 | Cc1cc(OCc2ccc(C(=O)Nc3ccc(C(=O)O)cc3)o2)ccc1Cl | inactive | 
60 | O=C(COC(=O)Cn1[nH]c(=O)c2ccccc2c1=O)Nc1c(Cl)cccc1C(F)(F)F | inactive | 
61 | CC(C)C[C@H]1CNC(=O)C(=O)N1C[C@@H]1CCCN1C[C@H](Cc1ccccc1)N1C[C@H](CC(C)C)N(CC2CCCCCC2)C(=O)C1=O | inactive | 
62 | Cc1ccc(C)c(-n2c(SCC(=O)O)nc3sc4c(c3c2=O)CCCC4)c1 | inactive | 
63 | O=S1(=O)CC(N2CCN(Cc3ccccc3F)CC2)CN1Cc1cn(Cc2ccccc2)nn1 (stereo unspecified) | inactive | 
64 | COc1ccc(CC(=O)Nc2ccccc2NC(=O)c2ccco2)cc1OC | inactive | 
65 | Cc1ccc(C)c(NC(=O)C2CCCN(S(=O)(=O)c3cn(C)cn3)C2)c1 (stereo unspecified) | inactive | 
66 | Cc1ccccc1NC(=O)C1CCCN(C(=O)NCc2ccccc2)C1 (stereo unspecified) | inactive | 

Row | SMILES | Potency | activity change, negative = growth inhibition
67 | CCCCn1c(N)c(N(CCC(C)C)C(=O)c2ccc(COc3ccccc3)o2)c(=O)[nH]c1=O | inactive | 
68 | Cc1ccc(OCCC(=O)OCC(=O)N2c3ccccc3NC(=O)C2(C)C)cc1 | inactive | 
69 | CCOc1ccc(S(=O)(=O)NCCSc2ccccc2)cc1 | inactive | 
70 | O=C(CN1CCN(S(=O)(=O)c2cccc(Cl)c2)CC1)N1CCCCC1 | inactive | 
71 | Cc1nc2ccccc2n1CC(=O)N/N=C/c1cccnc1 | inactive | 
72 | COC(=O)c1ccc(Cc2ccccc2)o1 | inactive | 
73 | CC(=O)Nc1nc(C)c(-c2csc(Nc3ccc(S(N)(=O)=O)cc3)n2)s1 | inactive | 
74 | Cc1cccc(NC(=O)c2ccc(COc3ccccc3[N+](=O)[O-])o2)n1 | inactive | 
75 | Cc1ccc(S(=O)(=O)N2CCCCC2)cc1NC(=O)CCNC(=O)c1ccccc1Cl | inactive | 
76 | Cc1ccc(NC(=O)Cn2nnc(C(=O)NCc3ccco3)c2N)c(C)c1 | inactive | 
77 | CCc1ccccc1NC(=O)CCOc1ccccc1 | inactive | 
78 | O=C(CN1C(=O)COc2ccc(Cl)cc21)Nc1ccc(N2CCOCC2)cc1 | inactive | 
79 | CC1(NC(=O)CCS(=O)(=O)c2ccc(Cl)cc2)CCS(=O)(=O)C1 (stereo unspecified) | inactive | 
80 | CCCCN(C)c1ccc([N+](=O)[O-])cc1 | inactive | 
81 | O=C(CN1CCCC1)N1CCN(c2ccccc2)CC1 | inactive | 
82 | COc1ccc(CCNS(=O)(=O)c2cc3c(cc2C)NC(=O)CO3)cc1OC | inactive | 
83 | Cc1nc(SCC(=O)NC2CCCC2)[nH]c(=O)c1C | inactive | 
84 | NC(=O)C1=C[C@@H](c2csc3ccccc23)C[C@@H](OCc2ccc(CO)cc2)O1 | 25.9 µM (active) | 
85 | Cc1ccc(CNC(=O)CCNS(=O)(=O)c2cccc3nonc23)cc1 | inactive | 
86 | COc1cccc(NC(=O)c2csnn2)c1 | inactive | 
87 | COc1ccccc1NC(=O)CSc1nnc(Cn2nnc(-c3ccccc3)n2)n1-c1ccccc1 | 18.4 µM (active) | 
88 | COc1ccc(NC(=O)[C@H](NC(=O)[C@@H]2Cc3ccccc3CN2)c2ccccc2)cc1 | inactive | 

Row | SMILES | Potency | activity change, negative = growth inhibition
89 | CCOCCOC(=O)C1=C(C)NC(=O)NC1c1ccc2c(c1)OCO2 (stereo unspecified) | inactive | 
90 | Oc1c(C(c2ccccn2)N2CCOCC2)ccc2cccnc12 (stereo unspecified) | 16.4 µM (active) | 
91 | CCC(C)[C@@H](C(=O)N1CCNCC1)n1cc(CCCCN)nn1 (stereo partly specified) | inactive | 
92 | O=C(Nc1c(C(=O)N2CCN(c3ccc(F)cc3)CC2)oc2ccccc12)c1ccco1 | 16.4 µM (active) | 
93 | N=C1c2ccccc2-c2ccccc21 | inactive | 
94 | O=C(CN1C(=O)NC2(CCCCC2)C1=O)N1CCN(C(=O)c2cccs2)CC1 | inactive | 
95 | O=C(CCCn1c(=O)[nH]c2cc(Cl)ccc2c1=O)NCCN1CCN(c2ccccc2)CC1 | 23.1 µM (active) | 
96 | CC1(C)CC(=O)C2=C(C1)Nc1cc(C(=O)c3ccccc3)ccc1NC2c1ccccn1 (stereo unspecified) | inactive | 
97 | CC(=O)N1c2ccc(S(=O)(=O)NCCC(=O)N(C)C3CCCCC3)cc2CC1C (stereo unspecified) | 10.3 µM (active) | 
98 | COc1ccc(CNc2ncncc2-c2ccccc2C)c(OC)c1 | inactive | 
99 | COc1ccccc1NC(=O)N1CCCC1C(=O)NCc1cccs1 (stereo unspecified) | inactive | 
100 | O=S(=O)(Nc1ccccn1)c1cccc(S(=O)(=O)c2ccc(Cl)cc2)c1 | inactive | 
101 | COCCN(C(=O)CSCc1ccc(C)cc1)c1c(N)n(CC(C)C)c(=O)[nH]c1=O | inactive | 
102 | COc1cc(CNCc2ccc(OC)c3ccccc23)cc(OC)c1OC | 9.2 µM (active) | 
103 | COc1ccc(-c2onc(C)c2C)cc1S(=O)(=O)NCC1CCN(Cc2cccc(F)c2)CC1 | 20.6 µM (active) | 
104 | O=C1Nc2c(Br)cc(Br)cc2C1(O)N1CCOCC1 (stereo unspecified) | 5.17 µM (active) | 
105 | CCC(C)N(C(=O)CSc1ncnc2c1cnn2-c1ccccc1)C1CCS(=O)(=O)C1 (stereo unspecified) | inactive | 
106 | O=C(COc1ccccc1)N1CCN=C1SCc1cccc(F)c1 | inactive | 
